Assay results from the supplement of paper PMC6555819.

Assays:
Test in all cases: PBM binding z-score (relative to random genomic background probes); higher = stronger binding; sequences stand for … in GC…GCGATTGACAGCGTAGAATGAAGG
[1] = test system: RARb homodimer (NR concentration 270 nM)
Procedure, shortened: (§1)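 Binding z-scores were set against random background probes. The data came from custom Agilent 4×180K protein-binding microarrays carrying double-stranded probes with 34-nt variable regions, incubated 1 h with ligand-free nuclear receptor dimers. Partner-specific antibodies detected binding, and scanned fluorescence was regression-normalized.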

[2] = test system: RARg:RXRa (NR concentration 270 nM, RXRa partner concentration 90 nM)
Procedure, shortened: as §1

[3] = test system: RARg homodimer (NR concentration 270 nM)
Procedure, shortened: as §1

[4] = test system: RXRa DBDmut IVT, anti-RXR (DBD mutation: RXRa K156A/R161A, NR concentration 90 nM)
Procedure, shortened: as §1

[5] = test system: RXRa homodimer (NR concentration 180 nM)
Procedure, shortened: as §1

[6] = test system: THRa:RXRa (NR concentration 90 nM, RXRa partner concentration 90 nM)
Procedure, shortened: as §1

[7] = test system: THRa homodimer (NR concentration 90 nM)
Procedure, shortened: as §1

[8] = test system: VDR homodimer (NR concentration 270 nM)
Procedure, shortened: as §1

CGAACTAGGGCAAGGACAGTGAATCTCCGCACGC
PBM binding z-score [1]: 0.945
PBM binding z-score [2]: 0.544
PBM binding z-score [3]: 1.17
PBM binding z-score [4]: 0.123
PBM binding z-score [5]: 0.145
PBM binding z-score [6]: 1.09
PBM binding z-score [7]: 0.786
PBM binding z-score [8]: 0.0219

TTTCCAAGGTGAAGGTCGTTGATCCCTCTGTAGA
PBM binding z-score [1]: 2.06
PBM binding z-score [2]: 1.51
PBM binding z-score [3]: 1.29
PBM binding z-score [4]: 0.389
PBM binding z-score [5]: 1.95
PBM binding z-score [6]: 2.94
PBM binding z-score [7]: 1.8
PBM binding z-score [8]: 1.37

TAGCCTAGGTCATGCGGGCCGGTATAGTGTCGGC
PBM binding z-score [1]: 2.61
PBM binding z-score [2]: 3.71
PBM binding z-score [3]: 4.32
PBM binding z-score [4]: 0.444
PBM binding z-score [5]: 3.02
PBM binding z-score [6]: 2.97
PBM binding z-score [7]: 0.888
PBM binding z-score [8]: 0.344

CCTCGGAGGACAGAAGGTCAGAGCTGTCCGCTTT
PBM binding z-score [1]: 3.43
PBM binding z-score [2]: 3.39
PBM binding z-score [3]: 2.55
PBM binding z-score [4]: 0.0371
PBM binding z-score [5]: 1.89
PBM binding z-score [6]: 2.22
PBM binding z-score [7]: -0.0461
PBM binding z-score [8]: -0.131

ATCTCTACGTAACCAAGTTCAGTGAATGCCGAAC
PBM binding z-score [1]: 1.18
PBM binding z-score [2]: 0.251
PBM binding z-score [3]: 0.741
PBM binding z-score [4]: 0.846
PBM binding z-score [5]: 0.369
PBM binding z-score [6]: 0.592
PBM binding z-score [7]: 0.325
PBM binding z-score [8]: 2.27

CCTCTGAGGACAGAAGGTCAGAGCTGTCCGCTTT
PBM binding z-score [1]: 3.74
PBM binding z-score [2]: 3.76
PBM binding z-score [3]: 3.58
PBM binding z-score [4]: 1.08
PBM binding z-score [5]: 2
PBM binding z-score [6]: 3.4
PBM binding z-score [7]: 1.58
PBM binding z-score [8]: 0.647

CGTATTAGTTGACCATAAGGGCAACCGAAGCTCG
PBM binding z-score [1]: 2.04
PBM binding z-score [2]: 1.2
PBM binding z-score [3]: 0.883
PBM binding z-score [4]: 0.244
PBM binding z-score [5]: 0.743
PBM binding z-score [6]: 1.83
PBM binding z-score [7]: 1.15
PBM binding z-score [8]: 0.668
